The campaign covered roughly 110,000 compounds. About 40 (0.04%) were called active. Roughly 22% stayed inconclusive and do not appear here. Calls come from the whole dose curve; as a rule, active = well fitted curve in the direction sought with a large enough effect in the signal ratio (not every such curve was filed as active); inconclusive = small, poorly fitted or top-dose-only effect, or a change in a side signal; inactive = flat fitted curve, though single readings scatter; the % refers to the signal ratio. The entries come from a sample that favours actives as a whole. A call without a number means that no potency is given here.
Potency is the fitted concentration of half-maximal effect.

This assay is described as follows: IkB Signaling. The following applies: ABC-DLBCL IkBa-CBG/CBR dual luciferase ratio, 4 h; series mostly up to 57.1 µM. The source says:
NIH Molecular Libraries Screening Centers Network [MLSCN]
NIH Chemical Genomics Center [NCGC]
Nuclear factor kappa-B (NF-kappa-B) plays an important role in normal B cell development and survival. Diffuse large B cell lymphoma (DLBCL) is the most commonly observed type of non-Hodgkin's lymphoma. Gene expression analysis has identified an activated B cell-like subtype of DLBCL (ABC-DLBCL) which expresses known NF-kappa-B target genes. […] However, targets upstream of IKK have been largely unexplored and so nodes upstream of IKK in the NF-kappa-B pathway remain untested due to the lack of chemical probes.
A cell-sensor assay for I-kappa-B-alpha stabilization was developed with NIH investigator Dr. R. Eric Davis in Dr. Louis M. Staudt's laboratory. The assay uses green (CBG68) and red (CBR) emitting beetle luciferases [Chroma-Glo(TM) developed by Promega Corp.] where the green luciferase is fused to I-kappa-B-alpha and the red luciferase is present in its native state. Both luciferase genes are stably present in the OCI-Ly3 human ABC DLBCL cell line, but their expression is under the control of tetracycline-inducible promoters. Following the addition of doxycycline to induce expression of the luciferases, the green luminescence in control cultures rises only slowly because the CBG fusion partner I-kappa-B-alpha is targeted by IKK activity for rapid degradation. In contrast, green luminescence rises rapidly in the presence of proteasome inhibitors or IKK inhibitors. The rise in red luminescence of CBR is not affected by proteasome or IKK inhibitors, and serves as normalization for cell number and nonspecific effects. Compounds were screened as a concentration-titration series that ranged from 57 uM to 0.7 nM.
NCGC Assay Protocol Summary:
Cells were seeded in 1536-well plates at 5000 cells/3ul in IMDM medium containing 0.5% FBS, w/o phenol red, L-glutamine, 25 mM HEPES, 3 mg/ml sodium bicarbonate. After centrifugation for 1 min. at 1000 rpm, 23 nl of compounds or DMSO were delivered to each well using a pin tool. Then 1ul 80ng/ml doxycycline was dispensed into white solid 1536-well plates and the plates were incubated at 37C/5% C02 in a cell incubator for 4 hrs. Then 4 ul Chroma-Glo luminescent substrate mix (Promega) was added to each well. The plate was incubated at R.T. for 10-15 min. The plates were measured on a ViewLux plate reader for green luminescence (540/20 nm filter) and red luminescence (618/8 nm filter). The green and red luminescent signals were corrected for red and green luminescence filter overlap using previously determined filter calibration constants (determined using the procedure outlined in the Promega Technical Manual). The %Activity was determined from the ratio of corrected green/red luminescent values. Green luminescent and ratio %Activity was determined by normalizing to the difference in signal between basal cells (0% Activity) and cells incubated with 10 uM of the proteasome inhibitor MG-132 (100% Activity). Red luminescent %Activity was normalized to the difference between red luminesence in basal cells (0%Activity) and zero luminescence (-100% Activity).
Concentration-response curves were fitted to the signals arising from the green luminescence (I-kappa-B-alpha-luciferase fusion; IkB-luc) and the red luminescence (unfused luciferase; luc) as well as the calculated ratio. The concentration-effect curves were then classified based on curve quality (r2), response magnitude and degree of measured activity. Compounds were then categorized based on their concentration-response curves for all three datasets (Ikb-luc, luc and ratio).
Keywords: IKK, I-kappa-B, IkB, IkBa, cytotoxicity, luminescence, MLSMR, MLSCN, NIH Roadmap, qHTS, NCGC
On to `CCOC(=O)c1sc(NC(=O)/C=C/c2ccc(C(C)C)cc2)c(C(=O)OCC)c1C`, for which the Potency result is “inactive”.

On to `COc1cccc(CNC(=O)CCC(=O)N2CC3CCCN3c3ccccc32)c1` (stereo not drawn), for which the Potency result was “inactive”.

`COc1ccccc1Cc1nc2ccccc2nc1SCC(=O)N1CCCc2ccccc21`: the Potency result is “inactive”.

Regarding `O=C1C(c2[nH]c3ccccc3c2O)=Nc2ccccc21`, the Potency is 2510 nM (active).

For the compound `Cc1cc(C)c(NC(=O)Cn2c(SCC(=O)NCc3ccccc3)nc3ccccc32)c(C)c1`, the Potency result is “inactive”.

Regarding `CCCC(=O)Nc1c(O)c2ccccc2[nH]c1=O`, the Potency entry was “inactive”.

With `Cc1ccc(CNS(=O)(=O)c2ccc(-c3cc(C(F)(F)F)on3)s2)cc1`, the Potency entry was “inactive”.

For `CCCSc1nc2sc3c(c2c(=O)n1-c1cccc(Br)c1)CC(C)(C)OC3`, the Potency entry is “inactive”.

Take `CCC(=O)N1CCc2cc(CNC(=O)Nc3ccccc3Cl)ccc21`: the Potency result is “inactive”.

Consider `Cc1cccc(Cc2c(C)nc3nc(SCc4ccccc4Cl)nn3c2C)c1`, for which the Potency result was “inactive”.

Consider `COc1ccc(NS(=O)(=O)c2cc3c(cc2C)N(C(C)=O)CCO3)cc1`, for which the Potency entry was “inactive”.

In the case of `CCc1ccc(NC(=O)CN2C(=O)CCSc3ccc(S(=O)(=O)N4CCCC4)cc32)cc1`, the Potency result is “inactive”.

As for `O=C(CS(=O)(=O)c1cccc2nsnc12)N1CCN(c2cccc(Cl)c2)CC1`, the Potency result is “inactive”.

For `O=C(Nc1cccc2cccnc12)c1cccc2c(Br)cccc12`, the Potency result was “inactive”.

As to `CCCNC(=O)CCn1nc(-c2ccccc2)c2ccccc2c1=O`, the Potency entry was “inactive”.

Regarding `COc1ccc(C)cc1-n1c(-c2ccc(C)cc2)cc2c1CC(C)(C)CC2=O`, the Potency result was “inactive”.

Take `Cc1ccc(Cl)cc1NC(=O)C(C)n1nnc2sc(-c3ccccc3)cc2c1=O` (stereo not drawn): the Potency entry is “inactive”.

Regarding `CCOC(=O)c1ccc(-c2ccc(/C=C(\C#N)C(=O)Nc3ccc(C)cc3)o2)cc1`, the Potency entry was “inactive”.

With `COc1cccc(NC(=O)CN2C(=O)c3ccccc3Sc3ncccc32)c1`, the Potency entry is “inactive”.

`CCc1ccccc1OCCSc1nc(-c2cccs2)nc2cc(=O)[nH]n12`: the Potency result was “inactive”.

Take `Cc1ccc(CNC(=O)CSC2=Nc3ccccc3C3=NC(C)C(=O)N23)cc1` (stereo not drawn): the Potency result is “inactive”.

For the compound `COc1ccc(-c2nn3c(-c4ccc(OC)cc4)nnc3c3ccccc23)cc1`, the Potency entry was “inactive”.

Regarding `Cc1ccc(N2CC(C(=O)Nc3ccc(N(C)C)cc3)CC2=O)cc1Cl` (stereo not drawn), the Potency result is “inactive”.

On to `Cc1ccc2oc(=O)c3cnn(CC(=O)NCc4ccccc4Cl)c3c2c1`, for which the Potency entry was “inactive”.

Turning to `COc1ccc(CNC(=O)C(C)n2nc(C)c3c(C)n(-c4ccccc4)nc3c2=O)c(OC)c1` (stereo not drawn), the Potency entry is “inactive”.

For the compound `CCOc1ccccc1C(=O)NC1(C(F)(F)F)C(=O)Nc2c1c(=O)[nH]c(=O)n2-c1ccc(F)cc1` (stereo not drawn), the Potency result is “inactive”.

`Cc1cccc(CSc2ccc(-c3cccs3)nn2)c1`: the Potency entry is “inactive”.

For the compound `COC(=O)C1=C(c2ccccc2)c2ccccc2S(=O)(=O)N1CC(=O)Nc1ccccc1C(F)(F)F`, the Potency result was “inactive”.

On to `CCCOc1ccc(CNC(=O)C2CCN(c3nn4c(=O)cc(C)nc4s3)CC2)cc1`, for which the Potency result is “inactive”.

In the case of `CCc1ccccc1NC(=O)c1ccc2nc(CCc3ccccc3)oc2c1`, the Potency result was “inactive”.

Turning to `Fc1ccc(-n2ncc3c(Nc4ccc(Oc5ccccc5)cc4)ncnc32)cc1`, the Potency result is “inactive”.

As for `CSc1cccc(NC(=O)CN2C(=O)CCc3cc(S(=O)(=O)N4CCCCC4)ccc32)c1`, the Potency result is “inactive”.

As to `Cc1cc(C)cc(OCC(=O)Nc2c(C(=O)c3ccccc3)oc3ccccc23)c1`, the Potency result is “inactive”.

Turning to `Cc1cc(C)cc(NS(=O)(=O)c2ccc3[nH]cc(C(=O)N4CCCCC4)c(=O)c3c2)c1`, the Potency result was “inactive”.

Turning to `CC(=O)c1ccc(NC(=O)COc2ccccc2-c2nc(-c3ccccc3)no2)cc1`, the Potency entry is “inactive”.

`CCN(CC)C(=O)CSc1nc2cc3c(cc2c(=O)n1CCCC(=O)NCc1ccc2c(c1)OCO2)OCO3`: the Potency entry was “inactive”.

Consider `COc1ccc(-c2nc3nc(C)cc(C)n3c2Nc2c(C)cccc2C)cc1`, for which the Potency entry is “inactive”.

As to `COCCn1c(CCC(=O)Nc2cc(C)ccc2C)nc2cccnc21`, the Potency result was “inactive”.

For the compound `CCc1cccc(NC(=O)Cn2nc(CC)n3c(cc4cc(C)ccc43)c2=O)c1`, the Potency result was “inactive”.

As for `CCOc1cc(CNC(=O)c2sc3ncnc(N(C)C4CCCCC4)c3c2C)ccc1OC`, the Potency entry was “inactive”.

As for `CCOC(=O)c1c(C)[nH]c(C)c1S(=O)(=O)N(C)CC(=O)N1CCN(c2ccccc2)CC1`, the Potency result is “inactive”.

As to `Cc1c(-c2nc(-c3ccc4c(c3)OCO4)no2)nnn1-c1ccc(Br)cc1F`, the Potency result is “inactive”.

Regarding `CCOc1ccc(N2CC(C)Cn3c2nc2c3c(=O)n(Cc3c(F)cccc3Cl)c(=O)n2C)cc1` (stereo not drawn), the Potency entry is “inactive”.

Consider `O=C(CC1Oc2ccccc2NC1=O)NCc1ccc(F)cc1` (stereo not drawn), for which the Potency result was “inactive”.

In the case of `Cc1ccc(C)c(CN2C(=O)c3ccccc3S(=O)c3ccc(C(=O)N4CCOCC4)cc32)c1` (stereo not drawn), the Potency entry is “inactive”.

Regarding `COc1cc(NC(=O)NCC2CCN(Cc3ccc(C)cc3)CC2)cc(OC)c1OC`, the Potency entry was “inactive”.

On to `COc1ccc(Cl)cc1NC(=O)CSc1nc2ccccc2c2nc(-c3ccccc3)nn12`, for which the Potency result was “inactive”.

`Cc1ccc2nc(-c3ccc(C)c(NC(=O)Cc4ccccc4)c3)oc2c1`: the Potency entry was “inactive”.

For the compound `Cc1cccc(-c2nc(SCc3ccc(Br)cc3)n3[nH]c(=O)cc3n2)c1`, the Potency entry is “inactive”.

Regarding `CCCNC(=O)C(CC)n1nc(CC)n2c(cc3oc(C)cc32)c1=O` (stereo not drawn), the Potency result is “inactive”.

In the case of `COc1cc(C)ccc1OCCSc1nc2ccc(NC(=O)c3ccc(C)cc3)cc2s1`, the Potency result was “inactive”.

As for `COc1ccc(CNc2nc(-c3ccc(Cl)cc3)cc(C(F)(F)F)n2)cc1`, the Potency entry was “inactive”.

Turning to `COc1ccc(C2c3c(oc4ccccc4c3=O)C(=O)N2Cc2ccc3c(c2)OCO3)cc1` (stereo not drawn), the Potency result was “inactive”.

Regarding `COc1ccccc1NC(=O)CN1C(=O)c2ccccc2Sc2ccc(C(=O)N3CCCC3)cc21`, the Potency entry is “inactive”.

For the compound `COc1cc(NC(=O)Cn2nc(-c3ccc(C)c(C)c3)ccc2=O)cc(OC)c1`, the Potency result was “inactive”.

As for `CCOC(=O)c1c(NC(=O)/C=C/c2ccc(OC)cc2)sc2c1CCC(C)C2` (stereo not drawn), the Potency entry was “inactive”.

Regarding `COc1ccc(C2C(=O)N(C3CCCCC3)CC(=O)N2Cc2ccccc2Cl)cc1OC` (stereo not drawn), the Potency entry is “inactive”.

As for `CC(C)(C)OC(=O)N1CCC(c2c(C(=O)N3CCc4ccccc4C3)cnn2-c2ccc(F)cc2)CC1`, the Potency result was “inactive”.

`O=C(COc1ccccc1F)OCc1cc(=O)n2nc(C3CCCCC3)sc2n1`: the Potency entry is “inactive”.

On to `Cc1ccc(F)cc1S(=O)(=O)N1CCC(c2nc3ccccc3s2)CC1`, for which the Potency result was “inactive”.

Consider `CC(C)OCCCn1c(SCC(=O)c2ccccc2)nc2c(sc3ccccc32)c1=O`, for which the Potency entry was “inactive”.

For `CCCN(CCC)C(=O)C(Cc1ccccc1)NS(=O)(=O)c1ccc2c(c1)c(=O)n(C)c(=O)n2C` (stereo not drawn), the Potency entry is “inactive”.

Consider `CCN1CCN(c2ncc3c(n2)CC(c2ccccc2O)CC3=O)CC1` (stereo not drawn), for which the Potency entry is “inactive”.

Values taken from PubChem BioAssay AID445 (National Center for Advancing Translational Sciences (NCATS), 2006).
